Data reported in PubChem BioAssay.
The source made the active and inactive calls. Unless noted, the rule behind the calls is not given here.

What was measured:
[1] = anti-His antibody binders, primary screen, artefact control for SMM control protein annotation, biochemical, small-molecule microarray, 635 nm fluorescence (AID 1128); conditions: anti-His Alexa647 antibody binding, higher = more signal;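 note: score merges feature fluorescence with signal-to-noise for each printed compound spot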
[2] = system: Human papillomavirus type 1a E7 protein (residues 1-88); assay: HPV1a E7 small-molecule binders, primary screen, biochemical, small-molecule microarray, residues 1-88, 635 nm (AID 1129); conditions: small-molecule microarray binding, fluorescence 635 nm; higher = more signal
[3] = target: Focal adhesion kinase 1 (Homo sapiens) (UniProt Q05397); assay: small-molecule microarray binders of FAK, primary screen, biochemical, 635/667 nm fluorescence, BSA, DTT (AID 1130); conditions: PTK2 binding, 635 nm fluorescence, higher = more signal;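 note: composite of spot emission at 667 nm and signal to noise over triplicate slides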
Sequence of Focal adhesion kinase 1 (Homo sapiens) (Q05397 whole entry, looked up): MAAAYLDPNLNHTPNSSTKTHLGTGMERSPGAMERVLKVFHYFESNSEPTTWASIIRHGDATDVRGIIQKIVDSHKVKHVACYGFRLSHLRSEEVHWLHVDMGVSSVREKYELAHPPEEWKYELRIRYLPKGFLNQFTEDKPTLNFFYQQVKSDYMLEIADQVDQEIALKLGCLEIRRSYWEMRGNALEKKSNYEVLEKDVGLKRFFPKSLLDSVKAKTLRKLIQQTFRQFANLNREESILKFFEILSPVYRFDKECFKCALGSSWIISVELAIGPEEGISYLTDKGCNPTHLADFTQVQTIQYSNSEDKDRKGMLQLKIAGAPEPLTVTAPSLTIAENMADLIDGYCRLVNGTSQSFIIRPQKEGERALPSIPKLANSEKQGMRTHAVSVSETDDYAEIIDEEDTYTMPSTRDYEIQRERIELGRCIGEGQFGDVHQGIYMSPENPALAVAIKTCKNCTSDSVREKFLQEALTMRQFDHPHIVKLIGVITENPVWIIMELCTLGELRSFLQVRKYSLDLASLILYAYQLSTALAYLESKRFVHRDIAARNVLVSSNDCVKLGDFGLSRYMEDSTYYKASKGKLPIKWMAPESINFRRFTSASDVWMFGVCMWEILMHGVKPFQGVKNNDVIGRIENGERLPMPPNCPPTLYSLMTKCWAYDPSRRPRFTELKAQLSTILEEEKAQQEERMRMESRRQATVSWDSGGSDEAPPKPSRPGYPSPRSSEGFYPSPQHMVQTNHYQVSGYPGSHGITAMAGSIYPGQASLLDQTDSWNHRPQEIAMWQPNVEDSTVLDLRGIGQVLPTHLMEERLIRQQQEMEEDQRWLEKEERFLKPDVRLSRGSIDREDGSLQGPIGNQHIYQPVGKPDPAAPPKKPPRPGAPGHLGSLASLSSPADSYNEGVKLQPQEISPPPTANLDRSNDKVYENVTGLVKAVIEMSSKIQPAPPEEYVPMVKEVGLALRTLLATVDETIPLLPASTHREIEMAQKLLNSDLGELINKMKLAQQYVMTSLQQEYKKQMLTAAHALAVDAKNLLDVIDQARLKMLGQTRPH

[4] = system: Fibrinogen (Alexa647-labelled); assay: fibrinogen binders on compound microarrays, profiling panel, artefact control for SMM control-protein annotation, biochemical, small-molecule microarray, 635/667 nm fluorescence (AID 1131); conditions: fibrinogen-A647 binding fluorescence, higher = more signal;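 note: z-score merges 667 nm fluorescence with per-spot signal-to-noise over triplicate slides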
[5] = target: Follistatin (Homo sapiens) (UniProt P19883); assay: follistatin binders on small-molecule microarrays, primary screen, biochemical, small-molecule microarray, 635/667 nm fluorescence (AID 1132); conditions: FST binding, 635 nm fluorescence, higher = more signal
Sequence of Follistatin (Homo sapiens) (P19883 whole entry, looked up): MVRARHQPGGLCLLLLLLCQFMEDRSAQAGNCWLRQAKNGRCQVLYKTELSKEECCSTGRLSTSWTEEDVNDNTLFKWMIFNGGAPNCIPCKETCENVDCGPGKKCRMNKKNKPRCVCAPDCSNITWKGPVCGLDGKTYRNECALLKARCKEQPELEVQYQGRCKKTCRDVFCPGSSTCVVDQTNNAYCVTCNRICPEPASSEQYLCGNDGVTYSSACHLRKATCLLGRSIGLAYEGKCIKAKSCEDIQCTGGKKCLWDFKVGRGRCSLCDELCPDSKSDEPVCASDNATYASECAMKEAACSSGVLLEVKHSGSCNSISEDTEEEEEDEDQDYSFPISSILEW

[6] = target: Fibroblast growth factor 2 (Homo sapiens) (UniProt P09038); assay: FGF2 binders on small-molecule microarrays, primary screen, biochemical, small-molecule microarray, 635/667 nm fluorescence (AID 1133); conditions: small-molecule microarray binding, FGF2, fluorescence 635/667; higher = more signal
Sequence of Fibroblast growth factor 2 (Homo sapiens) (P09038 whole entry, looked up): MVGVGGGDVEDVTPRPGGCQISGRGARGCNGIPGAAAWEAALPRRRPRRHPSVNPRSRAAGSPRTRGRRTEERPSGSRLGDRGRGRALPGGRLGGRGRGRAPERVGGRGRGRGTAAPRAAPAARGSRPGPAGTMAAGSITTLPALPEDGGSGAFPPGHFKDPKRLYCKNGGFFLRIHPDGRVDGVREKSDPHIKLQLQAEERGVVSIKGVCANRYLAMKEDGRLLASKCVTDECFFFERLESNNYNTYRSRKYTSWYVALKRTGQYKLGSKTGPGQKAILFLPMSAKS

[7] = mitochondrial membrane potential change in A549 cells, profiling panel, cell-based, JC-1 fluorescence, basal, 24 h, 100 nL (AID 1138); conditions: higher = more signal;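 note: A549 lung adenocarcinoma cells under basal conditions with no added stimulus; test concentration not given here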
Lefty1 = Lefty1 binders on small-molecule microarrays, primary screen, biochemical, small-molecule microarray, 635/667 nm fluorescence (AID 1139); conditions: small-molecule microarray binding, fluorescence 635/667; higher = more signal
[8] = system: wheat germ agglutinin (Triticum aestivum), Alexa647-labelled; assay: wheat germ agglutinin binders on compound microarrays, profiling panel, artefact control for SMM control-protein annotation, biochemical, small-molecule microarray, 635/667 nm fluorescence (AID 1140); conditions: WGA-A647 binding, 635 nm fluorescence, higher = more signal;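 note: score merges 667 nm feature emission with signal to noise over triplicate slides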
[9] = target: Luciferin 4-monooxygenase (Photinus pyralis) (UniProt P08659); assay: firefly luciferase enzyme inhibitors, primary screen, biochemical, luminescence, purified enzyme, 2006 set (AID 1141); conditions: SteadyGlo luminescence, 30 min, higher = more signal, called active from +8 up or from −8 down;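 note: cell-free assay with purified firefly luciferase at 100 ng per well in PBS; test concentration not given here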
Sequence of Luciferin 4-monooxygenase (Photinus pyralis) (P08659 whole entry, looked up): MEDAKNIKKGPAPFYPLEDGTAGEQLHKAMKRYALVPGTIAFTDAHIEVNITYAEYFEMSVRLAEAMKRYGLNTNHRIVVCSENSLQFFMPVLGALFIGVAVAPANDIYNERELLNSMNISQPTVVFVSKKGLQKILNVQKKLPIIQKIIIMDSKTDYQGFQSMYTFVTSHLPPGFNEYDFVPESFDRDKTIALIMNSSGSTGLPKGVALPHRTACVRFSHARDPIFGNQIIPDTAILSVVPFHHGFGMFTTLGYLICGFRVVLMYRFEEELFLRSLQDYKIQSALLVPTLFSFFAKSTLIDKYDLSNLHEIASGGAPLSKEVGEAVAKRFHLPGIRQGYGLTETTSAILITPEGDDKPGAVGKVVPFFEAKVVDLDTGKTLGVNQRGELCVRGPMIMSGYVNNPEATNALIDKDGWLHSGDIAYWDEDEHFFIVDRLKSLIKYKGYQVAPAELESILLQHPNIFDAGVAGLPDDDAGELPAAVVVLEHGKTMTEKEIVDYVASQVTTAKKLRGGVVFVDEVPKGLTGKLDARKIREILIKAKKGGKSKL

[10] = system: Wnt5a (protein binding on small-molecule microarray); assay: Wnt5a binders on small-molecule microarray, primary screen, biophysical, 635/667 nm fluorescence (AID 1142); conditions: 635 nm fluorescence, higher = more signal;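 note: fluorescence read at 667 nm with signal to noise per printed feature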
[11] = cell viability in Huh7 cells, primary screen, cytotoxicity control for HCV replication inhibitor project, CellTiter-Glo luminescence, basal, 48 h (AID 1143); conditions: Huh7 HCV replicon, higher = more signal, called active from +8 up or from −8 down;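 note: Huh7 hepatoma cells carrying a hepatitis C replication reporter with no stimulus; test concentration not given here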
[12] = P. aeruginosa biofilm formation inhibitors, primary screen, PAO1 strain, BacTiter-Glo luminescence, LB-PBS (AID 1144); conditions: 12 h, higher = more signal
[13] = CREB reporter modulators without forskolin, primary screen, cell-based, PC12, CRE-LacZ reporter, unstimulated (AID 1145); conditions: no forskolin, luminescence, 4.5 h, higher = more signal, called active from +8 up or from −8 down
[14] = CREB reporter modulators under forskolin, primary screen, cell-based, PC12, CRE-LacZ reporter, forskolin-stimulated (AID 1146); conditions: luminescence, 4.5 h, higher = more signal, called active from +8 up or from −8 down;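 note: PC12 cells with 6xCRE LacZ reporter stimulated by forskolin 10 µM; beta-galactosidase reporter signal reflecting CREB driven transcription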
[15] = target: Streptavidin (Streptomyces avidinii) (UniProt P22629); assay: streptavidin binders on small-molecule microarray, primary screen, artefact control for SMM compound annotation, biophysical, 635/667 nm fluorescence (AID 1147); conditions: streptavidin binding, higher = more signal;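 note: signal reflects streptavidin binding to arrayed compounds as a control protein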
Sequence of Streptavidin (Streptomyces avidinii) (P22629 whole entry, looked up): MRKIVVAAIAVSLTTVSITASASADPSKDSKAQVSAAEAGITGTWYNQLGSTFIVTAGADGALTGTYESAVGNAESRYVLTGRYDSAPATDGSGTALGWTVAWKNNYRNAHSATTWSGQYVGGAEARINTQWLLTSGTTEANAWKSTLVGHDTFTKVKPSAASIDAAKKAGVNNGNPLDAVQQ

[16] = small-molecule binders of probe aInhba, primary screen, biochemical, small-molecule microarray, 635/667 nm fluorescence (AID 1148); conditions: higher = more signal;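 note: score merges 667nm spot fluorescence with signal-to-noise for antibody binding to printed compounds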
Torsin-1A (Homo sapiens) [17] = target: Torsin-1A (Homo sapiens) (UniProt O14656); assay: torsin A binders from cell lysate, primary screen, small-molecule microarray, wild-type, 635/667 nm (AID 1149); conditions: COS7 hTOR1A-WT lysate, 635 nm fluorescence, higher = more signal
Sequence of Torsin-1A (Homo sapiens) (O14656 whole entry, looked up): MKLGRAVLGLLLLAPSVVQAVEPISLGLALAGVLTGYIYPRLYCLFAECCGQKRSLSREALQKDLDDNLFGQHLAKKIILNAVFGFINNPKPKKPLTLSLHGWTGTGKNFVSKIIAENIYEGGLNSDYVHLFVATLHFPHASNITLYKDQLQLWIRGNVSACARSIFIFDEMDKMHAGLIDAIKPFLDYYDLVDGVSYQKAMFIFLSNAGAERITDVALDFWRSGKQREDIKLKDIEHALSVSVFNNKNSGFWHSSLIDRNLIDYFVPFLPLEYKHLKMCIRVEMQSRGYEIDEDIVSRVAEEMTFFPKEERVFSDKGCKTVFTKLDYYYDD

Torsin-1A (Homo sapiens) [18] = target: Torsin-1A (Homo sapiens) (UniProt O14656); assay: small-molecule binders of mutant TOR1A in lysate, primary screen, cell lysate, small-molecule microarray, COS7 lysate, 635/667 nm fluorescence (AID 1150); conditions: COS7 hTOR1A mutant lysate, 635 nm fluorescence, higher = more signal;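 note: score pools 667 nm emission and signal to noise measuring lysate protein binding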
[19] = system: Sonic hedgehog protein (Shh); assay: small-molecule binders of Shh protein, primary screen, biochemical, small-molecule microarray, 635/667 nm fluorescence (AID 1151); conditions: small-molecule microarray binding, 635 nm fluorescence; higher = more signal;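 note: Shh protein binding to compounds spotted on small-molecule microarray slides; score combines spot fluorescence intensity with signal-to-noise across triplicate slides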

| SMILES | composite z-score [1] | composite z-score [2] | composite z-score [3] | composite z-score [4] | composite z-score [5] | composite z-score [6] | z-score [7] | composite z-score (Lefty1) | composite z-score [8] | z-score [9] | composite z-score [10] | z-score [11] | z-score [12] | z-score [13] | z-score [14] | composite z-score [15] | composite z-score [16] | composite z-score (Torsin-1A (Homo sapiens) [17]) | composite z-score (Torsin-1A (Homo sapiens) [18]) | composite z-score [19] |
| --- | --- | --- | --- | --- | --- | --- | --- | --- | --- | --- | --- | --- | --- | --- | --- | --- | --- | --- | --- | --- |
| CCCC[C@@H](O)C1=C(COc2ccccc2)C[C@H]2C(=O)N(C)C(=O)[C@H]2[C@H]1CO | 0.0713 | -0.231 | 0.713 | -0.247 | 0.129 | -0.16 | 0.708 | 0.0695 | -0.488 | -0.475 (inactive) | -0.339 | -1.22 (inactive) | -1.24 (inactive) | 2.49 (inactive) | -0.94 (inactive) | -0.803 | -0.102 | -0.631 | 0.596 | 0.406 |
| CCOC(=O)C1=C[C@@H](c2ccccc2)N(S(=O)(=O)c2ccc(C)cc2)[C@H]1c1ccccc1Cl | 0.857 | 1.17 | 1.6 | 0.86 | 0.761 | 0.414 | 1.53 | 0.838 | 0.778 | 0.86 (inactive) | 0.387 | -3.97 (inactive) | 0.533 (inactive) | -0.312 (inactive) | 0.343 (inactive) | 1.6 | -0.0221 | 0.888 | 0.273 | 0.844 |
| COC(=O)[C@@]1(Cc2ccccc2)[C@H]2c3cc(C(=O)N(C)C)n(CCN4CNCC4=O)c3C[C@H]2CN1C(=O)c1ccccc1 | 3.19 | 0.644 | -0.619 | -1.2 | -0.64 | -0.8 | 0.697 | -2.13 | 1.45 | 0.394 (inactive) | 0.569 | 0.106 (inactive) | -0.505 (inactive) | 0.0007 (inactive) | 0.547 (inactive) | 1.54 | 1.28 | 3.83 | 4.06 | -1.85 |
| C=C(C)c1cc2c(c(CCCCCC)n1)[Si](C(C)C)(C(C)C)OC2 | 0.18 | -1.15 | -0.534 | -1.93 | -0.522 | -1.45 | -1.17 | -0.174 | -1.19 | 0.903 (inactive) | -0.712 | -0.342 (inactive) | 0.582 (inactive) | 0.367 (inactive) | 0.0246 (inactive) | -1.01 | -0.159 | -1.74 | -1.05 | -0.351 |
| C[C@@H]1ON(c2ccc(C(=O)OC(C)(C)C)cc2)[C@H](c2ccc(O)cc2)[C@H]1C(=O)N1C(=O)OC[C@H]1Cc1ccccc1 | 0.249 | 1.03 | 0.437 | 0.584 | 0.472 | 0.382 | -1.49 | 1.29 | 0.828 | -0.416 (inactive) | 0.218 | -2.96 (inactive) | 0.133 (inactive) | 1.22 (inactive) | 0.419 (inactive) | 0.922 | -0.0552 | 0.438 | 0.616 | 0.596 |
